In the library only some 7.3% were active in any assay of this set; here they are far more common.
HCV inhibitor = HCV inhibition; Huh7.5.1 HCVcc-Cre infection, luciferase reporter, 44 h; Potency, µM (top dose mostly 41.8 µM), without a hit: top-dose activity change, negative = inhibition, hits mostly inhibitors; hit rate 3.4% among 340,000; AID 651820; active means well fitted inhibition curve with a large enough effect; inconclusive means small, poorly fitted or top-dose-only effect, or another doubt; inactive means no such curve, though single readings can be large or run the other way; further: potency means the concentration at half of the fitted maximal effect
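HCVcc-Cre virus at an moi near 0.5 was added right after compound to cells cultured 4 h from seeding (1,000 cells/well). Luciferase activity was determined 44 h later, 15 min after substrate addition at RT.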
Vaccinia Venus = vaccinia inhibition (Venus reporter); Vaccinia virus Venus reporter expression, fluorescence; Potency, µM (doses to about 36.5 µM), for inactives: at the top dose activity change, negative = inhibition, hits mostly inhibitors; hit rate 0.46% among 330,000; AID 720580; calls by dose curve; tested in A549 cells; further: potency means the concentration at half of the fitted maximal effect; nearly all actives have a fitted effect of over 30% in size
HCMV inh = inhibitors of human cytomegalovirus; HFF cells, HCMV-luciferase reporter, 72 h; active compounds read low; AID 1259415; activity change, negative = inhibition, % at 57.5 µM; hit rate 4.5% among 410,000; in the data active means activity change below about -60%; inconclusive means no clear call, values can overlap the other calls; inactive means above about -39%
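Cell-based, HFFs, 1000 cells/well, 16 h 37C; cpds in DMSO + HCMV-luc, MOI 1 PFU/cell; 72 h 37C; OneGlo luminescence after 5 min RT; norm. to buffer vs Salinomycin 10uM.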
FMDV inh = foot and mouth disease virus antiviral activity; FMDV antiviral cell-based qHTS; Potency, µM (doses to about 57.9 µM), for inactives: at the top dose activity change, negative = inhibition, actives largely listed as inhibitors; hit rate 1.2% among 410,000; AID 1159524; calls by dose curve; tested in HEK293T cells; further: read-out not given here; potency means the concentration at half of the fitted maximal effect; nearly all actives have a fitted effect of over 45% in size
Vaccinia mCherry = inhibitors of vaccinia virus infection (mCherry reporter signal). AID 720579. hit rate 0.63% among 310,000. Vaccinia virus mCherry reporter infection, fluorescence. Potency, µM (top dose mostly 36.5 µM), for the others: at the highest dose activity change, negative = inhibition, hits mostly inhibitors; calls by dose curve; tested in A549 cells; further: potency means the concentration at half of the fitted maximal effect; nearly all actives have a fitted effect of over 35% in size
* marks the source's active call; other numbers are inactive results; ! = not active in a repeat; [ ] = dose if it differs, or a comment. On the % scale 0 is the no-effect control and ±100 the full control effect.

Results for Cn1c(N)c(C(=O)COC(=O)/C=C/c2ccc(Cl)cc2Cl)c(=O)n(C)c1=O ?
HCV inhibitor: 15.0%; Vaccinia Venus: -13.0%; HCMV inh: -4.4; FMDV inh: 39.8µM*; Vaccinia mCherry: inactive

What do the screens show for `O=C(/C=C/c1ccccc1)Nc1cccc(C(=O)O)c1`?
HCV inhibitor: -1.4%; Vaccinia Venus: -6.3%; HCMV inh: 48.7; FMDV inh: 10µM*; Vaccinia mCherry: -11.0%

Results for Fc1ccc(C2=CCN(C(c3cccs3)c3nnnn3CCc3ccccc3)CC2)cc1 (stereo unspecified) ?
HCV inhibitor: inconclusive; Vaccinia Venus: inconclusive; HCMV inh: inconclusive; FMDV inh: -5.7%; Vaccinia mCherry: inconclusive

Results for COc1ccccc1-c1cc2nc(C)c(CCC(=O)NCCc3ccc(SC)cc3)c(C)n2n1 ?
Vaccinia Venus: -7.9%[7.34 µM]; HCMV inh: -30.9; FMDV inh: inconclusive; Vaccinia mCherry: -10.5%[7.34 µM]

Results for O=C(CN1C(=O)c2cccnc2Oc2ccc(Cl)cc21)NCCCN1CCCCC1 ?
Vaccinia Venus: -6.8%; HCMV inh: inconclusive; FMDV inh: 8.1%; Vaccinia mCherry: -12.7%

Results for C[C@H](CO)N1C[C@H](C)[C@H](CN(C)C(=O)Nc2cccc3ccccc23)Oc2ncc(Br)cc2C1=O ?
HCMV inh: -17.4

What do the screens show for `CC(=O)N1CCC2(CCCN(c3ccccn3)C2)CC1`?
FMDV inh: -6.7%

Results for c1ccc2c(c1)Cn1c-2nc2ccccc21 ?
HCV inhibitor: inconclusive; Vaccinia Venus: -4.6%; HCMV inh: 224.5; FMDV inh: -16.0%; Vaccinia mCherry: 0.3%

What do the screens show for `Cn1cnc([N+](=O)[O-])c1S(=O)(=O)Nc1ccccc1`?
HCV inhibitor: inconclusive; Vaccinia Venus: -22.0%; HCMV inh: 121.2; FMDV inh: 22.4µM*; Vaccinia mCherry: inactive

Results for O=C(c1ccc2c(=O)n(CCc3ccccc3)c(=O)[nH]c2c1)N1CCN(c2ccc(Cl)cc2)CC1 ?
Vaccinia Venus: -29.8%; HCMV inh: -30.0; FMDV inh: 15.8µM*; Vaccinia mCherry: -28.1%

Results for Cc1cccc(N(C)C(=O)CN(C)S(=O)(=O)c2ccc3[nH]c4c(c3c2)CCCC4)c1 ?
Vaccinia Venus: -16.2%; HCMV inh: -9.0; FMDV inh: -7.3%; Vaccinia mCherry: -20.0%

Results for Cc1ccc(S(=O)(=O)N2CCC(C(=O)NNC(=O)c3ccccc3O)CC2)cc1C ?
HCV inhibitor: inconclusive; Vaccinia Venus: inconclusive; HCMV inh: -15.3; FMDV inh: 3.2%; Vaccinia mCherry: inconclusive

Results for O=C(NC(=S)Nc1ccc(NC(=O)c2ccccc2)cc1)c1ccc(F)cc1 ?
HCV inhibitor: inconclusive; Vaccinia Venus: -13.1%; HCMV inh: inconclusive; FMDV inh: -12.1%; Vaccinia mCherry: inactive

How did CS(=O)(=O)c1ccc(-c2cccc3c2OC(CNC(=O)c2ccnc(Cl)c2)C3)cc1 (stereo unspecified) do in these assays?
Vaccinia Venus: 0.0%; FMDV inh: -22.9%; Vaccinia mCherry: -4.7%

What do the screens show for `Cc1ccc(-n2nc3c(=O)n(CCCC(=O)NCc4ccccc4C)nc(C)c3c2C)cc1`?
HCV inhibitor: inconclusive; Vaccinia Venus: -28.3%; HCMV inh: -10.3; FMDV inh: -20.7%; Vaccinia mCherry: inconclusive

How did O=C(c1ccc(CS(=O)c2ccccc2Cl)o1)N1CCN(c2cccc(Cl)c2)CC1 (stereo unspecified) do in these assays?
Vaccinia Venus: -26.2%; HCMV inh: -93.0*; FMDV inh: -18.9%; Vaccinia mCherry: -9.7%

What do the screens show for `CCCN(CCC)CCCNC(=O)c1cn(CC)c2ccc(S(=O)(=O)N(C)C3CCCCC3)cc2c1=O`?
HCV inhibitor: inconclusive; Vaccinia Venus: -16.2%; HCMV inh: -81.5*!; FMDV inh: 7.8%; Vaccinia mCherry: -19.1%

Results for COc1cccc(-c2cc(N(C)Cc3ccco3)ncn2)c1 ?
FMDV inh: -5.8%

Results for CCOC(=O)c1oc2ccc(Br)cc2c1COC(=O)C1=COCCO1 ?
HCV inhibitor: 25.1µM*; Vaccinia Venus: 7.5%; HCMV inh: -24.2; FMDV inh: -1.2%; Vaccinia mCherry: -10.1%

Results for Cc1ccc(N2C(=O)NC(=O)/C(=C\C=C\c3ccco3)C2=O)cc1C ?
HCV inhibitor: inconclusive; Vaccinia Venus: 28.0%; HCMV inh: -102.5*; FMDV inh: inconclusive; Vaccinia mCherry: -2.1%

How did NC(=O)C1C(=O)c2ccccc2C1(C[N+](=O)[O-])c1ccccc1 (stereo unspecified) do in these assays?
HCV inhibitor: -1.1%; Vaccinia Venus: -0.4%; HCMV inh: -101.1*; FMDV inh: -1.9%; Vaccinia mCherry: inactive

Results for O=[N+]([O-])c1cc(S(=O)(=O)Nc2ccccc2)ccc1N1CCN(c2ccccc2)CC1 ?
HCV inhibitor: 12.6µM*; Vaccinia Venus: inconclusive; HCMV inh: -32.5; FMDV inh: inconclusive; Vaccinia mCherry: inconclusive

What do the screens show for `COC(=O)c1ccc(NC(=O)Cn2ccn3nc(-c4ccc(OC)cc4)cc3c2=O)cc1`?
Vaccinia Venus: 9.5%; HCMV inh: 42.6; FMDV inh: 30.2%; Vaccinia mCherry: -0.2%

Results for CCOc1ccc(-c2nc(C#N)c(N3CCCCCC3)o2)cc1 ?
HCV inhibitor: inconclusive; Vaccinia Venus: 8.2%; HCMV inh: -70.1*; FMDV inh: -25.2%; Vaccinia mCherry: -3.7%

How did O=C(Nc1cccc(-c2cccc(F)c2)c1)C1CCN(Cc2ccc(CO)o2)CC1 do in these assays?
HCV inhibitor: inconclusive; HCMV inh: -36.4; FMDV inh: 5.1%

How did COc1ccc(NC(=O)c2c(NC(=O)C(F)(F)F)sc3c2CCCCC3)cc1 do in these assays?
Vaccinia Venus: -1.8%; HCMV inh: -23.4; FMDV inh: -12.6%; Vaccinia mCherry: -12.8%

Results for Cc1nc2ccccc2c(=O)n1-c1ccc(NC(=O)C(F)(F)F)cc1 ?
Vaccinia Venus: -2.7%; HCMV inh: -4.4; FMDV inh: 7.4%; Vaccinia mCherry: -12.7%

How did Cc1cc(N2CCCC2=O)cc(C)c1S(=O)(=O)NCCOc1ccc(C(C)(C)C)cc1 do in these assays?
HCV inhibitor: 11.2µM*; Vaccinia Venus: inconclusive; HCMV inh: -90.6*; FMDV inh: inconclusive; Vaccinia mCherry: inconclusive

How did O=C(c1ccc2c(=O)n(CCc3ccccc3)c(=O)[nH]c2c1)N1CCN(c2ccc(F)cc2)CC1 do in these assays?
HCV inhibitor: inconclusive; Vaccinia Venus: -0.4%; HCMV inh: -37.7; FMDV inh: 11.2µM*; Vaccinia mCherry: inconclusive

Results for O=c1cc(C(F)(F)F)[nH]c2c(C(F)(F)F)cccc12 ?
HCV inhibitor: -27.7%; Vaccinia Venus: 12.6µM*; FMDV inh: inconclusive; Vaccinia mCherry: inconclusive

What do the screens show for `CCCCNc1ncnc2sc3c(c12)CCN(CCC)C3`?
HCV inhibitor: inconclusive; HCMV inh: -62.0*; FMDV inh: -25.4%

What do the screens show for `CN(C)c1ccc(/C=C2/C(=O)NC(=O)N(CCc3ccc(F)cc3)C2=O)cc1`?
HCV inhibitor: 8.5%; HCMV inh: -3.0; FMDV inh: -1.8%

What do the screens show for `CC(=O)Nc1cc(N=Cc2ccc(O)cc2O)c(Cl)cc1Cl`?
HCV inhibitor: -2.3%; Vaccinia Venus: 46.4%; FMDV inh: -19.2%; Vaccinia mCherry: -9.5%
